Experimental findings from PubChem BioAssay are described below.

The nature of assay [1]: compounds binding Alexa647 anti-His antibody – biochemical, small-molecule microarray, 635 nm fluorescence, artefact control for SMM control protein annotation, primary screen (AID 1128).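 Also: score merges feature fluorescence with signal-to-noise for each printed compound spot.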 The note with it: higher = more signal.
Assay [2] concerns Human papillomavirus type 1a E7 protein (residues 1-88). In words: HPV1a E7 small-molecule binders, primary screen, biochemical, small-molecule microarray, residues 1-88, 635 nm (AID 1129). To be noted: small-molecule microarray binding, fluorescence 635 nm; higher = more signal.
The target in assay [3] is Focal adhesion kinase 1 (Homo sapiens) (UniProt Q05397). Nature of the assay: PTK2 protein binding on printed compound slides – biochemical, small-molecule microarray, 635/667 nm fluorescence, BSA, DTT, primary screen (AID 1130).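 Also: composite of spot emission at 667 nm and signal to noise over triplicate slides.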 To be noted: 635 nm fluorescence, higher = more signal.
Sequence of Focal adhesion kinase 1 (Homo sapiens) (Q05397 whole entry, looked up): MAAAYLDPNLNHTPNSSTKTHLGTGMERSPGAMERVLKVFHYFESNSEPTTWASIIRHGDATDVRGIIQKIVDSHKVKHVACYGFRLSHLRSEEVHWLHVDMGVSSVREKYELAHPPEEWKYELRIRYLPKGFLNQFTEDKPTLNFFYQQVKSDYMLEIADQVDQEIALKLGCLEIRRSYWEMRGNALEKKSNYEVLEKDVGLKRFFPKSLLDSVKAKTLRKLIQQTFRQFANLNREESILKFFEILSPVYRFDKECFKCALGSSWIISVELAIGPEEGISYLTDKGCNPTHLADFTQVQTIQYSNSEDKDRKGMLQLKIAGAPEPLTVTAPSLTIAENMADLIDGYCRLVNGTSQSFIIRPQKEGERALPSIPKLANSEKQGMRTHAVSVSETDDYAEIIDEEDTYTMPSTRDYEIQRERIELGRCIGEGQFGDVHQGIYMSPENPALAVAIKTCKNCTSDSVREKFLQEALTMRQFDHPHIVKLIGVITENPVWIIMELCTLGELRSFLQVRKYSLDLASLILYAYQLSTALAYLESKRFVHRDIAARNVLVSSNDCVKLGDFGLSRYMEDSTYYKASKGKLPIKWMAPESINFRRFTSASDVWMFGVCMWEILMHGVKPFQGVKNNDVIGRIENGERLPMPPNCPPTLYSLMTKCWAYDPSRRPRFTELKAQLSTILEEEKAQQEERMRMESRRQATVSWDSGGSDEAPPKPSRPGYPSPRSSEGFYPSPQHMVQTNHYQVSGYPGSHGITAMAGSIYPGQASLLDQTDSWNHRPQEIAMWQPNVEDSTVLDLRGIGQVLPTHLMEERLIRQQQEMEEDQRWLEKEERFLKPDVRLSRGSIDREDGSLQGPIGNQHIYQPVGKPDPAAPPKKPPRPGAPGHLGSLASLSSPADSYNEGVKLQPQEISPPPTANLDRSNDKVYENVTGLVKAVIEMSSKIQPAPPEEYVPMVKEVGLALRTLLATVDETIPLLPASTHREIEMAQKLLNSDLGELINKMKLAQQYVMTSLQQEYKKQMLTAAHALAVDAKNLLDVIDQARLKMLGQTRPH
The subject of assay [4] is Fibrinogen (Alexa647-labelled). Nature of the assay: Alexa647-fibrinogen binding to printed small molecules – biochemical, small-molecule microarray, 635/667 nm fluorescence, artefact control for SMM control-protein annotation, profiling panel (AID 1131).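 Also: z-score merges 667 nm fluorescence with per-spot signal-to-noise over triplicate slides.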 The note with it: fibrinogen-A647 binding fluorescence, higher = more signal.
Assay [5] deals with Follistatin (Homo sapiens) (UniProt P19883). In words: FST protein binding to printed compounds – biochemical, small-molecule microarray, 635/667 nm fluorescence, primary screen (AID 1132). To be noted: 635 nm fluorescence, higher = more signal.
Sequence of Follistatin (Homo sapiens) (P19883 whole entry, looked up): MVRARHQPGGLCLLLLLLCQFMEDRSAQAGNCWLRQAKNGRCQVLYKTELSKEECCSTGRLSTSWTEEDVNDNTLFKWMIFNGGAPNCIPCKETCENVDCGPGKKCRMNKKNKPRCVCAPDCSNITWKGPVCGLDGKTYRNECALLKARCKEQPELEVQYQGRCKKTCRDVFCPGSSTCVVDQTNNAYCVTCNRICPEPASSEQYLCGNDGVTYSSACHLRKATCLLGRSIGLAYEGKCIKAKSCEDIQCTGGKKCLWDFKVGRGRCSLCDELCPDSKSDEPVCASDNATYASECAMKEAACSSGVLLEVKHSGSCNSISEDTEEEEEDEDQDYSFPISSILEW
Assay [6] has as its target Fibroblast growth factor 2 (Homo sapiens) (UniProt P09038). Nature of the assay: basic fibroblast growth factor binding to printed compounds – biochemical, small-molecule microarray, 635/667 nm fluorescence, primary screen (AID 1133). The note with it: FGF2, fluorescence 635/667, higher = more signal.
Assay [7] is described as follows: JC-1 mitochondrial potential readout, lung cancer cells – cell-based, A549, JC-1 fluorescence, basal, 24 h, 100 nL, profiling panel (AID 1138).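 Also: A549 lung adenocarcinoma cells under basal conditions with no added stimulus; test concentration not given here.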 To be noted: higher = more signal.
The subject of another assay is Lefty1. Nature of the assay: Lefty1 protein binding to printed compounds – biochemical, small-molecule microarray, 635/667 nm fluorescence, primary screen (AID 1139). To be noted: fluorescence 635/667, higher = more signal.
Assay [8] relates to wheat germ agglutinin (Triticum aestivum), Alexa647-labelled. In words: Alexa647-WGA lectin binding to printed small molecules – biochemical, small-molecule microarray, 635/667 nm fluorescence, artefact control for SMM control-protein annotation, profiling panel (AID 1140).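 Also: score merges 667 nm feature emission with signal to noise over triplicate slides.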 The note with it: WGA-A647 binding, 635 nm fluorescence, higher = more signal.
Assay [9] addresses Luciferin 4-monooxygenase (Photinus pyralis) (UniProt P08659). Nature of the assay: inhibition of purified Photinus pyralis luciferase – biochemical, luminescence, purified enzyme, 2006 set, primary screen (AID 1141).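 Also: cell-free assay with purified firefly luciferase at 100 ng per well in PBS; test concentration not given here.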 To be noted: purified firefly luciferase, SteadyGlo luminescence, 30 min; higher = more signal, called active from +8 up or from −8 down.

The source made the active and inactive calls.

Sequence of Fibroblast growth factor 2 (Homo sapiens) (P09038 whole entry, looked up): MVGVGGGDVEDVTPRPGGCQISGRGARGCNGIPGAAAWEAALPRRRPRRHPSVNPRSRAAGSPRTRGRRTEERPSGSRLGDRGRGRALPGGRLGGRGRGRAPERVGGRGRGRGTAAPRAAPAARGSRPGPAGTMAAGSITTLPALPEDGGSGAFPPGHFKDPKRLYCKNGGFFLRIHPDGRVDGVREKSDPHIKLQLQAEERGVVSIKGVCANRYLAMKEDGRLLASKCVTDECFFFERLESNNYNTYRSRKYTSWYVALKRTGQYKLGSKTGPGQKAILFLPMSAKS
Sequence of Luciferin 4-monooxygenase (Photinus pyralis) (P08659 whole entry, looked up): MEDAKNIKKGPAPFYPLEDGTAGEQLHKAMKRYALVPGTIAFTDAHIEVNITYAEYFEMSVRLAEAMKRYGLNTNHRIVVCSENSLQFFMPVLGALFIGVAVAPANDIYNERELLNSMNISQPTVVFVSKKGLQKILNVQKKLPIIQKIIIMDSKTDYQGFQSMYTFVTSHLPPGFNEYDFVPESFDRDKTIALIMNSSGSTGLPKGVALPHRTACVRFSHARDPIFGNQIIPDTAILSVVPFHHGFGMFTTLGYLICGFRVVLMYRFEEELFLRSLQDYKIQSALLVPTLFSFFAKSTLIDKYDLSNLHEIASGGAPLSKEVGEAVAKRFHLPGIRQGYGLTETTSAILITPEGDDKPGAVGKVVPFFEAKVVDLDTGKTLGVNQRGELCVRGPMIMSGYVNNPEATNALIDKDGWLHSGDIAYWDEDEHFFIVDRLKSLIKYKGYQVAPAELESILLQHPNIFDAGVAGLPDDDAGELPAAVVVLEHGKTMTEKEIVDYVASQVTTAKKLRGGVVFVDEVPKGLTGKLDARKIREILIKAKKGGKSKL

Consider `CCOC(=O)C1=CCC(c2ccc([N+](=O)[O-])cc2)N(S(=O)(=O)c2ccc(C)cc2)C1` (stereo not given), for which the composite z-score in assay [1] is 0.711; in [2], 0.915; in [3] it was 0.801; in assay [4], -0.0411; in assay [5], 0.261; in [6], -0.277. In addition, the results for the composite z-score (in the assay on Lefty1; in assay [8]) were -0.023 and 0.44, respectively. Further, the z-score in assay [7] is 1.15; in assay [9], 1.95 (inactive).

With `NCCCCCNC(=O)[C@H]1C[C@H]2C(=O)NCC(=O)N2[C@H]1c1cccc(OCCO)c1`, the composite z-score came to 0.524 in [1]; 0.817 in assay [2]; 0.369 in assay [3]; 0.909 in assay [4]; 1.26 in assay [5]; 1.08 in [6]. Moreover, the composite z-score was determined as 1.5 with Lefty1 and 0.739 in assay [8]. For the same molecule, the z-score in assay [7] is 0.431; in assay [9], 0.199 (inactive).

In the case of `COCCOC(=O)N1C(=O)[C@@]2(c3cc(C#CCNC(N)=O)ccc31)[C@H](C(=O)N1CCc3cc(OC)c(OC)cc3C1)[C@H]1C(=O)O[C@H](c3ccccc3)[C@H](c3ccccc3)N1[C@@H]2c1ccc(OCCO)cc1`, the composite z-score in [1] was 0.101; in assay [2], 0.158; in [3], -0.0354; in assay [4], 0.108; in assay [5], 1.3; in [6], 1.41. Also, the composite z-score in the assay with Lefty1 was 0.881; in assay [8], 0.385. In addition, the z-score in assay [7] was -1.49; in assay [9] it was -0.553 (inactive).

For the molecule `CC(C)c1ccc(NN2C(C(O)c3ccc(N(C)C)cc3)C=CC3C(=O)N(c4ccccc4)C(=O)C32)cc1` (stereo not given), the composite z-score was 0.435 in [1]; 1.24 in assay [2]; 0.0061 in [3]; 0.96 in assay [4]; 1.25 in [5]; -0.321 in [6]. In addition, the composite z-score in the assay with Lefty1 was found to be 0.273; in assay [8], 0.923. The z-score in assay [7] was 0.594; in [9], -0.943 (inactive).

Consider `CC(C)N1C(=O)c2ccccc2[C@@H](C(=O)NCCCN(C)C)[C@@H]1c1ccc(CO)cc1`, for which the composite z-score in assay [1] was 0.0674; in assay [2], -0.163; in assay [3], 1.13; in assay [4], -0.305; in assay [5] it was -0.631; in [6] it was -0.521. Further, the values for the composite z-score (in the assay with Lefty1; in assay [8]) were -1.12 and 0.705, respectively. Further, the results for the z-score in assay [7] and in [9] were -0.864 and 0.571 (inactive), respectively.

`Cc1ccc(F)cc1S(=O)(=O)N[C@@H]1CCN(Cc2ccc(-c3ccccc3)cc2)C1`: the composite z-score in assay [1] is -0.0798; in assay [2], 0.517; in [3], 0.377; in [4], -0.0516; in assay [5], 0.646; in assay [6], 0.424. Moreover, the figures for the composite z-score (with Lefty1; in [8]) were 0.292 and -0.108, respectively. For the same molecule, the z-score in [7] is 0.225; in assay [9], 0.715 (inactive).

As to `COc1ccc(C#Cc2ccc3c(c2)[C@]2(C(=O)N3)[C@H](c3ccc(O)cc3)N3[C@H](c4ccccc4)[C@H](c4ccccc4)OC(=O)[C@H]3[C@@H]2C(=O)NC[C@H](O)c2ccccc2)cc1`, the composite z-score in [1] amounted to 1.35; in [2], 1.21; in [3], 0.32; in [4], 0.556; in [5], 1.03; in [6] it was 0.487. Besides, the figures for the composite z-score (in the assay on Lefty1; in [8]) were 0.751 and 1.01, respectively. In addition, the z-score in assay [7] is -1.26; in assay [9], -0.835 (inactive).

On to `COc1ccc([Si](C)(C)[C@@H]2[C@@H](CC(=O)N(CCO)Cc3ccccc3)O[C@]3(C(=O)N(C)c4ccccc43)[C@H]2C)cc1`, for which the composite z-score in assay [1] came to 1.93; in [2], 1.17; in [3] it was 0.495; in [4], 0.958; in assay [5], 1.44; in assay [6] it was 1.4. Moreover, the figures for the composite z-score (in the assay with Lefty1; in assay [8]) were 1.45 and 1.17, respectively. Moreover, the z-score is 0.194 in assay [7] and 0.0071 (inactive) in [9].

Regarding `O=C1N(CCS(=O)(=O)c2ccccc2)Cc2ccccc2C[C@]12N=C(c1ccc(OCCCO)cc1)O[C@@H]2c1ccccc1`, the composite z-score stood at 2.51 in assay [1]; 1.08 in [2]; 0.342 in assay [3]; 0.356 in assay [4]; 1.5 in [5]; 1.91 in assay [6]. In addition, the composite z-score in the assay on Lefty1 came to 0.557; in assay [8] it was 1.13. In addition, the values for the z-score in [7] and in assay [9] were 0.685 and -1 (inactive), respectively.

As to `COCCOC(=O)N1C(=O)[C@@]2(c3cc(C#CCC(C(=O)OC)C(=O)OC)ccc31)[C@H](C(=O)N1CCN(c3ncccn3)CC1)[C@H]1C(=O)O[C@H](c3ccccc3)[C@H](c3ccccc3)N1[C@@H]2c1ccc(OCCO)cc1`, the composite z-score in [1] is 1.61; in [2], 1.19; in assay [3], 0.21; in [4], 0.993; in assay [5], 1.24; in assay [6], 1.2. Besides, the composite z-score in the assay on Lefty1 was found to be 0.733; in [8], 0.945. Besides, the figures for the z-score in assay [7] and in [9] were -1.31 and -0.59 (inactive), respectively.

On to `COC(=O)[C@@]1(Cc2ccc(OC)cc2)[C@H]2c3cc(C(=O)N4CCCC4)n(Cc4cc(F)cc5c4OCOC5)c3C[C@H]2CN1C(=O)c1ccccc1`, for which the composite z-score in assay [1] is -0.642; in assay [2], 1.2; in assay [3] it was 0.993; in assay [4] it was -0.18; in assay [5], 0.0448; in assay [6] it was -0.873. The results for the composite z-score (with Lefty1; in assay [8]) were -0.394 and 0.0908, respectively. Further, the z-score in assay [7] was 0.64; in assay [9] it was 0.0222 (inactive).

For the molecule `CC(c1ccccc1)C(O)C1C=CC2C(=O)NC(=O)C2N1Nc1ccccn1` (stereo not given), the composite z-score is 1.28 in [1]; 0.997 in assay [2]; -0.0073 in [3]; 0.675 in assay [4]; 1.12 in assay [5]; 0.458 in assay [6]. Besides, the composite z-score with Lefty1 was 0.335; in [8], 0.528. The z-score was 0.845 in assay [7] and -1.64 (inactive) in assay [9].

On to `O=C1C=CC(=O)[C@@H]2CC(COc3ccccc3)=C3[C@@H](CCc4ccccc4)OB(O)C[C@@H]3[C@H]12`, for which the composite z-score is 0.346 in assay [1]; 0.273 in assay [2]; -0.0461 in assay [3]; -0.0249 in assay [4]; 1.08 in assay [5]; 0.45 in assay [6]. In addition, the composite z-score with Lefty1 was 0.411; in assay [8] it was -0.158. Further, the z-score was -1.59 in assay [7] and -3.18 (inactive) in assay [9].

As to `[N-]=[N+]=NCc1ccccc1C[C@]1(C(=O)O)N=C(c2ccc(OCCCO)cc2)O[C@H]1c1ccccc1CN=[N+]=[N-]`, the composite z-score in assay [1] stood at 1.25; in assay [2], 1.03; in [3], 0.378; in [4], 1.02; in assay [5] it was 0.879; in assay [6], 0.157. The composite z-score with Lefty1 is -0.8; in [8], 1.08. For the same molecule, the z-score was 0.0653 in assay [7] and -1.49 (inactive) in assay [9].
